Screening results deposited in PubChem BioAssay by National Center for Advancing Translational Sciences (NCATS).
An excerpt weighted towards active compounds, which were near 14% of everything screened.
HCMV inh: blocks human cytomegalovirus replication; HFF cells, HCMV-luciferase reporter, 72 h; hits give low values; activity change, negative = inhibition, % at 57.5 µM; 4.5% of 410,000 active; in the data active = activity change below about -60%; inconclusive = no clear call, values can overlap the other calls; inactive = above about -39%
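Screen run at 2 compound doses on HFFs infected with reporter HCMV, MOI 1 PFU/cell. Luciferase activity from cell lysates at 72 h post infection gave inhibition relative to buffer-only and Salinomycin wells.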
Giardia FBPA inh: Giardia lamblia aldolase inhibition; A8B2U2; purified Giardia FBPA; Potency, µM (top dose mostly 59.6 µM), without a hit: top-dose activity, negative = inhibition, most hits filed as inhibitors; 0.71% of 290,000 active; also: potency is read from the fitted curve at half-maximal effect; nearly all actives have a fitted effect of over 55% in size
Target sequence (A8B2U2 whole entry, looked up): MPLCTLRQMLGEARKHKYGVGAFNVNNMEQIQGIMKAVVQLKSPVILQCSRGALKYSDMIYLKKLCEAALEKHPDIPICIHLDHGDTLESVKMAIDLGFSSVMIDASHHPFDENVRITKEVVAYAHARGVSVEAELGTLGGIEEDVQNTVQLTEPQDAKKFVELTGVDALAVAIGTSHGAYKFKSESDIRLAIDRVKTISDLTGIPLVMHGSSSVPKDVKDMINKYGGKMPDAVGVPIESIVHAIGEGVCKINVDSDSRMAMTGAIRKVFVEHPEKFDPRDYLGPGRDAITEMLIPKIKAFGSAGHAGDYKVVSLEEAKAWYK
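Giardia FBPA (40 nM reagent) was preincubated 10 min at RT with compound (up to 57.5 uM final), then substrate plus GAPDH/TPI/NAD/arsenate coupling system with diaphorase/resazurin was added; resorufin fluorescence (525/598 nm) was read after 20 min.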
Sm TGR block: inhibitors of Schistosoma mansoni thioredoxin glutathione reductase; Potency, µM (highest dose often 114 µM), for inactives: top-dose activity change, negative = inhibition, hits mostly inhibitors; purified TGR, DTNB reduction, TNB absorbance 405 nm; 3% of 360,000 active; also: potency is read from the fitted curve at half-maximal effect; nearly all actives have a fitted effect of over 60% in size
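Kinetic colorimetric format: TGR-catalysed, NADPH-driven DTNB reduction monitored via TNB absorbance. Enzyme dispensed at 20 nM; compound exposure 15 min at room temperature before reaction start.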
Pf growth 48h: P. falciparum growth inhibition at 48 hours (one generation). P. falciparum luciferase growth in erythrocytes, 48 h. Potency, µM (highest dose often 28.7 µM), for the others: at the highest dose activity change, negative = inhibition, usual class: inhibitors. AID 504832. 5.9% of 310,000 active; also: potency is read from the fitted curve at half-maximal effect
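Parasite viability was followed by luminescence of a genomically integrated firefly luciferase. Cultures held 0.1% parasitemia at 2% hematocrit (final), incubated under 5% CO2 at 37 C.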
Pf growth 96h: P. falciparum growth inhibition at 96 hours | Potency, µM (highest dose often 28.7 µM), for the others: top-dose activity change, negative = inhibition, actives largely listed as inhibitors | P. falciparum luciferase reporter growth, 96 h | 6.9% of 320,000 active; also: potency is read from the fitted curve at half-maximal effect
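Cell-based qHTS: luciferase-tagged P. falciparum in erythrocytes (2% hematocrit, 0.05% parasitemia final) incubated with compounds for 96 hours, 37 C, 5% CO2; luciferase detection reagent then added and luminescence measured.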
* hit, by the source's call; ? = inconclusive; . = no result given; ! = not active in a repeat; [ ] = another dose, or the depositor's remark. Unless noted, calls follow the shape of the dose curve; as a rule, active = well fitted curve in the direction sought with a large enough effect; inconclusive = small, poorly fitted or top-dose-only effect, or another doubt; inactive = no such curve, though single readings can be large; an effect the other way counts as inactive or inconclusive. % is scaled to controls: 0 for no effect and ±100 for the full control effect.

SMILES	HCMV inh	Giardia FBPA inh	Sm TGR block	Pf growth 48h	Pf growth 96h
Cn1c(=O)c2c(nc(NCc3ccc4c(c3)OCO4)n2Cc2ccccc2)n(C)c1=O	-18.6	-16.3%	2.8%	13.1µM*	-21.2%
CCN(CC)S(=O)(=O)c1ccc(NC(=O)Nc2cccc(C(F)(F)F)c2)cc1	-105.1*	-0.2%	4.0%	5.22µM*	.
COc1cccc(Nc2ncc3nc(C)c(=O)n(C)c3n2)c1	.	-4.2%	.	.	.
Cc1ccc(N2CC(NC(=O)c3cc4ccccc4o3)CC2=O)cc1 (centres undefined)	41.3	.	5.4%	.	.
CCCC(=O)NCC(c1cccs1)S(=O)(=O)c1ccc(Cl)cc1 (centres undefined)	-102.9*	.	-15.8%	-21.4%	2.62µM*
O=C1/C(=N\S(=O)(=O)c2cccs2)C([n+]2cccc(Cc3ccccc3)c2)=C([O-])c2ccccc21	.	?	-1.4%	1.65µM*	0.738µM*
COc1ccccc1C(=O)N/C(=C\c1cn(C)c2ccccc12)C(=O)NCCN1CCOCC1	8.1	.	.	.	.
Cc1ccc(N(CC2=NCCN2)c2cccc(O)c2)cc1	-65.9*!	?	5.5%	?	-4.1%
Cc1ccc(NC(=O)C2CCCN(S(=O)(=O)c3cnc[nH]3)C2)cc1F (centres undefined)	61.2	-10.9%	-1.2%	2.0%	?
O=C(Nc1cccc(F)c1)c1ccc2oc(=O)n(Cc3ccccc3)c2c1	-68.4*	.	-2.2%	.	.
Cc1ccc(/C=N/NC(=O)c2cccc3ccccc23)o1	-10.2	4.4%	-19.2%	12.3%	5.8%
CCOc1ccc(C(=O)CC(C(=O)O)N2CCN(Cc3ccccc3)CC2)cc1 (centres undefined)	.	.	7.94µM*	29.1%	33.5%
CCc1ccc(C(C)NC(=S)NC2CCCCC2)cc1 (centres undefined)	.	2.4%	-5.1%	?	61.3%
CCOc1ccccc1CNS(=O)(=O)c1ccc(-c2cnc(C3CC3)o2)cc1	-69.0*	.	7.3%	3.6%	?
CCOC(=O)c1[nH]c(C)c(C(=O)NC2CCCCCC2)c1C	-13.8	-1.1%	-16.7%	9.9%	9.28µM*
Oc1ccccc1-c1cc(-c2ccco2)[nH]n1	183.4	-18.3%	?	.	-10.3%
Cn1c(CCNC(=O)c2ccco2)nc2cc([N+](=O)[O-])ccc21	5.5	.	-17.9%	7.6%	2.62µM*
COCCCN(C(=O)c1ccccc1)c1nc(-c2ccc(OC)cc2)cs1	-21.1	-5.0%	-5.5%	?	?
Cc1ccc(OCC(=O)Nc2cccnc2Cl)cc1C	-61.3*	-1.2%	10.1%	36.1%	19.7%
COc1cc(OC)c2c(c1)OC1Cc3cc(OC)c(OC)cc3C2O1 (centres undefined)	.	8.1%[12.9 µM]	.	.	.
CCOc1cc2[nH]c(=S)n(CCC(=O)N3CCc4ccccc4C3)c(=O)c2cc1OCC	?	-0.6%	16.9%	?	9.28µM*
O=[N+]([O-])c1ccc(Cl)c(S(=O)(=O)N2CCCCCC2)c1	.	3.3%	-3.4%	-19.3%	10.4µM*
O=c1c2ccccc2nc(SCc2ccccc2)n1Cc1ccco1	-32.3	5.0%	28.2µM*	?	17.6%
CC(C)CC(=O)Nc1nnc(S(=O)(=O)N(C)Cc2ccco2)s1	.	.	8.91µM*	-3.7%	2.3%
O=C(CCn1c(=O)c2cccn2c2cccnc21)NCc1ccc(Cl)cc1	-33.6	.	0.1%	.	.
CCCCC(=O)NC1(C(F)(F)F)C(=O)Nc2c1c(=O)[nH]c(=O)n2-c1ccc(C)c(C)c1 (centres undefined)	1.2	.	1.2%	.	.
CCOC(=O)C1CSCCS(=O)(=O)N1Cc1cccc(F)c1 (centres undefined)	-7.7	.	.	.	.
COc1ccc(/C=C/C(=O)NC(=S)NNC(=O)c2cc(OC)c(OC)c(OC)c2)cc1OC	54.9	13.5%	5.1%	?	?
